Test results as given in the supplement of paper PMC9694430.
Structures can show the parent of a compound that is named as a salt.

Legend:
Assay in all cases: thermal shift delta Tm vs DMSO control; higher = stronger stabilization (binding)
Settings in all cases: 12.5 µM; protein concentration 2 µM
LOC_OS01G57100-cb003 = tested on: LOC_OS01G57100-cb003
In short: (§1)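 Rice kinase domain constructs were expressed in E. coli, purified, and tested by differential scanning fluorimetry with compound added in DMSO. Each well of a 96-well plate held 19.5 μl of 2 μM kinase in 100 mM potassium phosphate pH 7.5, 150 mM NaCl, 10% glycerol and 5 × SYPRO Orange, and fluorescence was read from 25°C to 95°C at 0.05°C/s. The melting temperature shift is the mean of triplicates, taken against protein with DMSO alone after Boltzmann fitting.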

LOC_OS01G60330-cb001 = tested on: LOC_OS01G60330-cb001
In short: as §1

LOC_OS01G60700-cb002 = tested on: LOC_OS01G60700-cb002
In short: as §1

LOC_OS01G63280-cb003 = tested on: LOC_OS01G63280-cb003
In short: as §1

LOC_OS01G67340-cb003 = tested on: LOC_OS01G67340-cb003
In short: as §1

LOC_OS01G70970-cb002 = tested on: LOC_OS01G70970-cb002
In short: as §1

LOC_OS02G07810-cb001 = tested on: LOC_OS02G07810-cb001
In short: as §1

LOC_OS02G08530-cb003 = tested on: LOC_OS02G08530-cb003
In short: as §1

LOC_OS02G14120-cb001 = tested on: LOC_OS02G14120-cb001
In short: as §1

LOC_OS02G17970-cb001 = tested on: LOC_OS02G17970-cb001
In short: as §1

Compound	thermal shift delta Tm (LOC_OS01G57100-cb003) [°C]	thermal shift delta Tm (LOC_OS01G60330-cb001) [°C]	thermal shift delta Tm (LOC_OS01G60700-cb002) [°C]	thermal shift delta Tm (LOC_OS01G63280-cb003) [°C]	thermal shift delta Tm (LOC_OS01G67340-cb003) [°C]	thermal shift delta Tm (LOC_OS01G70970-cb002) [°C]	thermal shift delta Tm (LOC_OS02G07810-cb001) [°C]	thermal shift delta Tm (LOC_OS02G08530-cb003) [°C]	thermal shift delta Tm (LOC_OS02G14120-cb001) [°C]	thermal shift delta Tm (LOC_OS02G17970-cb001) [°C]
C=CC(=O)N1CCC[C@@H](n2nc(-c3ccc(Oc4ccccc4)cc3)c3c(N)ncnc32)C1	1.42	1.09	0.54	3.76	-0.23	1.12	0.96	1.16	0.34	0.6
COc1ccccc1-c1cc(Nc2cccc(CS(N)(=O)=O)c2)ncn1	2.72	0.45	1.21	0.28	0.81	0.41	0.75	1.15	1.66	1.02
COc1cc2nccc(Oc3ccc(NC(=O)C4(C(=O)Nc5ccc(F)cc5)CC4)cc3)c2cc1OC	1.05	2.17	1.12	1.29	0.96	1.37	1.4	1.21	5.23	0.76
CNc1nc(Nc2cn(C(C)(C)C#N)nc2C)ncc1C(F)(F)F	1.92	1.38	1.27	0.69	0.49	0.2	0.4	0.86	0.65	1.09
CCNC(=O)Nc1ccc(-c2nc3c(c(N4CCOC[C@@H]4C)n2)CCN(C2COC2)C3)cc1	1.02	0.52	0.42	0.65	0.16	0.23	0.04	0.71	-0.29	-0.11
COc1cc2nccc(Oc3ccc(NC(=O)c4cn(C(C)C)c(=O)n(-c5ccc(F)cc5)c4=O)cc3F)c2cc1OC	0.85	0.41	0.47	-0.09	0.68	0.8	-0.36	0.66	8.24	1.66
Cc1ccc(NC(=O)c2ccc(CN3CCN(C)CC3)cc2)cc1Nc1nccc(-c2cccnc2)n1 [Imatinib (STI571)]	1.6	0.71	0.95	0.65	0.52	0.38	0.18	1.39	1.22	0.21
C=CC(=O)Nc1cccc(C)c1Nc1ncc2cc(-c3c(Cl)c(OC)cc(OC)c3Cl)ccc2n1	1.11	1.2	0.26	-0.06	0.6	0.35	0.78	0.7	1.59	0.63
C[C@@]1(C(=O)Nc2ccc(F)nc2)CCCN1c1nc(Nc2cc(C3CC3)n[nH]2)c2cccn2n1	0.92	-2.64	0.85	0.6	-0.49	1.02	1.05	0.71	8.77	0.26
C[C@@H](Oc1cc(-c2cnn(C3CCNCC3)c2)cnc1N)c1c(Cl)ccc(F)c1Cl	2.74	1.69	0.88	0.44	1.69	1.7	0.08	0.54	10.6	0.54
C=CC(=O)Nc1ccc2ncnc(Nc3ccc(OCc4cccc(F)c4)c(Cl)c3)c2c1	5.43	8.4	1.59	0	4.19	3.43	2.95	1.07	2.45	2.87
CCCS(=O)(=O)Nc1ccc(F)c(C(=O)c2c[nH]c3ncc(-c4ccc(Cl)cc4)cc23)c1F [Vemurafenib (PLX4032, RG7204)]	3.36	10.2	0.62	14.8	3.46	3.78	2.03	1.07	4.6	1.48
N=C(N)NC(=N)NCCc1ccccc1 [Phenformin HCl]	2.51	0.5	0.54	0.18	-0.23	0.29	0.75	-0.63	1.22	0.39
COc1cccc(-n2c(=O)[nH]c3cc(Cl)n(-c4ccc(-c5cccc(OC)c5O)cc4)c3c2=O)c1	1.57	1.05	0.6	0.13	0.2	0.23	0.79	0.98	0.81	0.69
Cc1cc(C(=O)NOCCO)c(Nc2ccc(I)cc2F)n(C)c1=O	1.03	0.4	0.64	0.19	-0.42	0.23	0.73	0.29	-0.53	0.08
COc1ccc(CNC(=O)Nc2ncc([N+](=O)[O-])s2)cc1	1.87	0.81	1.38	0.15	0.55	0.54	1.25	1.46	-0.24	1.43
O=C1NC(=O)C(c2ccccc2[N+](=O)[O-])=C1Nc1ccc(O)c(Cl)c1	2.1	0.17	1.88	0.02	0.79	0.12	1.72	1.16	-1.08	1.06
Nc1cccc(-c2cc3c(Oc4cccc(O)c4)ncnc3[nH]2)c1	2.04	0.91	1.51	2.09	0.65	0.81	1.59	1.94	5.81	0.97
COc1cc2ncnc(Nc3cccc(Cl)c3)c2cc1OC [AG-1478 (Tyrphostin AG-1478)]	1.76	1.26	1.02	0.95	0.94	0.55	1.34	1.69	6.87	1.37
